# ± gives the standard deviation of the averaged measurements. Targets with the largest changes are over-represented here; the source holds about 6,200 in all.
# Compound: Nc1ncnc2c1ncn2[C@@H]1O[C@H](COP(=O)(O)OP(=O)(O)NP(=O)(O)O)[C@@H](O)[C@H]1O [adenylyl imidodiphosphate]
# Experiment: NP40-soluble protein abundance relative to vehicle (solubility fold change) (ratio); higher = more soluble protein in presence of AMP-PNP
# Procedure, shortened: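 Values are fold changes against the detergent-processed vehicle, based on vsn-normalised intensities. Jurkat crude lysate was treated at eight concentrations from 0.1 to 10 mM (10 min at room temperature, then 3 min at 37 °C), solubilised with 0.8% NP40 and benzonase, ultracentrifuged and analysed by TMT-labelled LC-MS/MS over three independent experiments.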
# UniProt O00567, sequence (O00567 whole entry): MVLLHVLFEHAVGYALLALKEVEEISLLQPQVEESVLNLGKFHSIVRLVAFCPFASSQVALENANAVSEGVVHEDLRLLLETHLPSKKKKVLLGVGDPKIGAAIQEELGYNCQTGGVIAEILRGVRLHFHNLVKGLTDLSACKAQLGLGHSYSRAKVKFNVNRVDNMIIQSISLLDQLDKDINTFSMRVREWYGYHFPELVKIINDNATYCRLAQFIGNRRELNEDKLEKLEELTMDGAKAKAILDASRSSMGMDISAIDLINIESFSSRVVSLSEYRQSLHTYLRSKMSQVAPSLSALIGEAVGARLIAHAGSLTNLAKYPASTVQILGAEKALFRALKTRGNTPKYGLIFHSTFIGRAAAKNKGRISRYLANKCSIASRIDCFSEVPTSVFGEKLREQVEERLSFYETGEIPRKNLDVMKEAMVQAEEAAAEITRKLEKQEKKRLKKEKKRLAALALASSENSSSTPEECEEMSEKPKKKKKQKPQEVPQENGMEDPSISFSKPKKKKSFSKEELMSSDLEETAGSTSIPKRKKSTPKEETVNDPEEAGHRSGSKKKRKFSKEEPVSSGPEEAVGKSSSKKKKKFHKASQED
# UniProt Q96QD8, sequence (Q96QD8 whole entry, one chain of several): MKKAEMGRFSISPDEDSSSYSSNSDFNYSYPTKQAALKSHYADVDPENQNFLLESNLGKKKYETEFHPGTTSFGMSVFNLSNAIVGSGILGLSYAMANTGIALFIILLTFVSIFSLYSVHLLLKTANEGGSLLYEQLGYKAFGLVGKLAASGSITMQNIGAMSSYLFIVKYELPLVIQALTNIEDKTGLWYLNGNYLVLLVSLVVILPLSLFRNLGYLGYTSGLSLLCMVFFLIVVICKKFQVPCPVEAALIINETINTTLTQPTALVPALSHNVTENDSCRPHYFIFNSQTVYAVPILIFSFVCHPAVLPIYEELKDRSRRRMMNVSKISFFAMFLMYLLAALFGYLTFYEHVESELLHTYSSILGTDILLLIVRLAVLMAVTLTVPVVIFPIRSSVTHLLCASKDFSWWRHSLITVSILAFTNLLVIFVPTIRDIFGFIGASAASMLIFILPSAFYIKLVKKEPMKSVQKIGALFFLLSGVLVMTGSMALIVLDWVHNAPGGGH
# UniProt Q8WTS6, sequence (Q8WTS6 whole entry, one chain of several): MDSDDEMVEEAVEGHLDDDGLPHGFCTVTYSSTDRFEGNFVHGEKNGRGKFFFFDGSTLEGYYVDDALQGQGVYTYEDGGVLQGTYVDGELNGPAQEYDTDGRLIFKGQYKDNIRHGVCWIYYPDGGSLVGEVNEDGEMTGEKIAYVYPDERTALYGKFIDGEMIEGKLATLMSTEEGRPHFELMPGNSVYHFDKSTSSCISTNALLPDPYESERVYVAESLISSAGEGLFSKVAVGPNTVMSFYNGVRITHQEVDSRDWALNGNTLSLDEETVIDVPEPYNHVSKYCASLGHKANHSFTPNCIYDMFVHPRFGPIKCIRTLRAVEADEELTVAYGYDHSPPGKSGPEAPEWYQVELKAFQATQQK
# UniProt Q8WUI4, sequence (Q8WUI4 whole entry, one chain of several): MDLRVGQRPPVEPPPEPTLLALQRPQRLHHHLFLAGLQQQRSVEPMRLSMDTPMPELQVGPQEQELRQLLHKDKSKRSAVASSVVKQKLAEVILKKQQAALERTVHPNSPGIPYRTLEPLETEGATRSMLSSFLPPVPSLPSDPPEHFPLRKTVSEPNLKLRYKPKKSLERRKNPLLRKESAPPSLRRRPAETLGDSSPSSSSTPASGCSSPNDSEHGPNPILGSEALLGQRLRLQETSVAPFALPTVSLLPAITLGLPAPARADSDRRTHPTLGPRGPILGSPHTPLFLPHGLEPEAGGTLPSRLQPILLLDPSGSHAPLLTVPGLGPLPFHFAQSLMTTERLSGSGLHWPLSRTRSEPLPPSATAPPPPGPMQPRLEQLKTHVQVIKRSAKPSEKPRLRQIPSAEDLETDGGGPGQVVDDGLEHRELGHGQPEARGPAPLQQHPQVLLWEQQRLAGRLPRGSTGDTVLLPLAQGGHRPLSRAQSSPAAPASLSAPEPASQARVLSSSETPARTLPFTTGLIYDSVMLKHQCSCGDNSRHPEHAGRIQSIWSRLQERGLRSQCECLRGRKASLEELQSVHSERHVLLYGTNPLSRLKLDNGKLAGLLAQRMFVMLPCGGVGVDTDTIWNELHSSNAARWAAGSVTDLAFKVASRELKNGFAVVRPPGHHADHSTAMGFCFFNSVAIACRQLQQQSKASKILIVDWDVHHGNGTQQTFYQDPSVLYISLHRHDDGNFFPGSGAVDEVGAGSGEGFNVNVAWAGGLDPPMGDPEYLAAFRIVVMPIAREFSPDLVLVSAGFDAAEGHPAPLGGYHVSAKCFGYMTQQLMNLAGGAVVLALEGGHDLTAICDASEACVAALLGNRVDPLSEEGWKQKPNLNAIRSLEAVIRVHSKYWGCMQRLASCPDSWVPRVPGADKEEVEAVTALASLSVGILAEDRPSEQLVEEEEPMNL
# UniProt Q9UJV9, sequence (Q9UJV9 whole entry, one chain of several): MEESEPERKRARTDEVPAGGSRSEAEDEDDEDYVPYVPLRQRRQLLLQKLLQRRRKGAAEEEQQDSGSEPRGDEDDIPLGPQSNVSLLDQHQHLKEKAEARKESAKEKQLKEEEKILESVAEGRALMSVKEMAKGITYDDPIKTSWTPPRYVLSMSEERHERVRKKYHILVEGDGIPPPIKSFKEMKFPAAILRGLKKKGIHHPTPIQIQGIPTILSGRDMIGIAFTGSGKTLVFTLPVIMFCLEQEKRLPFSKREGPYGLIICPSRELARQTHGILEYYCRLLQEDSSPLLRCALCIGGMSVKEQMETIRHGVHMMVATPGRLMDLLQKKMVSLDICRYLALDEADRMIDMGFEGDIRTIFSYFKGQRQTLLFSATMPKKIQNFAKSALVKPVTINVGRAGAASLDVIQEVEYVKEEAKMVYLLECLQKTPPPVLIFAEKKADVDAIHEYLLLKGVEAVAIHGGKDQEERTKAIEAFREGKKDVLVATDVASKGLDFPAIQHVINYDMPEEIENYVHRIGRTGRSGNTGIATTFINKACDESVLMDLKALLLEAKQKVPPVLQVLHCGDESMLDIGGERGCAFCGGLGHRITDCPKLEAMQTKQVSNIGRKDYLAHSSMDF
# UniProt Q8N2M8, sequence (Q8N2M8 whole entry, one chain of several): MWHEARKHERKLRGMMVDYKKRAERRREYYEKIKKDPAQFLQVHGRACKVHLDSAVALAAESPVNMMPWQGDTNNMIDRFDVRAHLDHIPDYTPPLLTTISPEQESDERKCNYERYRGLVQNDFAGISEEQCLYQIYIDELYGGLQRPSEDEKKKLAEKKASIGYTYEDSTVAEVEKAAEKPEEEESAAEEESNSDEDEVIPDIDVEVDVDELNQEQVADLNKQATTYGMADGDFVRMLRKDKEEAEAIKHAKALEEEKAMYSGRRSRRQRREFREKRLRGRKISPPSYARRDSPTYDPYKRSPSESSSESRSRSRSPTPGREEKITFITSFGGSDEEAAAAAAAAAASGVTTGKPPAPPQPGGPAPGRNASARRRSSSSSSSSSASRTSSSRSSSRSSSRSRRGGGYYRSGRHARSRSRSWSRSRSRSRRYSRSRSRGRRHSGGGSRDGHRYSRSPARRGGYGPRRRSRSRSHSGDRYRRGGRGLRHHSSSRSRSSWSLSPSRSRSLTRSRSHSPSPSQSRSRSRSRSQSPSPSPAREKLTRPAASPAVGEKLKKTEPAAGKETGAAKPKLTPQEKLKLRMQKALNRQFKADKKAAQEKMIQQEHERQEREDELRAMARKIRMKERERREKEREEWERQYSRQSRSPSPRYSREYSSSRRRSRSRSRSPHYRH
# UniProt P17480, sequence (P17480 whole entry, one chain of several): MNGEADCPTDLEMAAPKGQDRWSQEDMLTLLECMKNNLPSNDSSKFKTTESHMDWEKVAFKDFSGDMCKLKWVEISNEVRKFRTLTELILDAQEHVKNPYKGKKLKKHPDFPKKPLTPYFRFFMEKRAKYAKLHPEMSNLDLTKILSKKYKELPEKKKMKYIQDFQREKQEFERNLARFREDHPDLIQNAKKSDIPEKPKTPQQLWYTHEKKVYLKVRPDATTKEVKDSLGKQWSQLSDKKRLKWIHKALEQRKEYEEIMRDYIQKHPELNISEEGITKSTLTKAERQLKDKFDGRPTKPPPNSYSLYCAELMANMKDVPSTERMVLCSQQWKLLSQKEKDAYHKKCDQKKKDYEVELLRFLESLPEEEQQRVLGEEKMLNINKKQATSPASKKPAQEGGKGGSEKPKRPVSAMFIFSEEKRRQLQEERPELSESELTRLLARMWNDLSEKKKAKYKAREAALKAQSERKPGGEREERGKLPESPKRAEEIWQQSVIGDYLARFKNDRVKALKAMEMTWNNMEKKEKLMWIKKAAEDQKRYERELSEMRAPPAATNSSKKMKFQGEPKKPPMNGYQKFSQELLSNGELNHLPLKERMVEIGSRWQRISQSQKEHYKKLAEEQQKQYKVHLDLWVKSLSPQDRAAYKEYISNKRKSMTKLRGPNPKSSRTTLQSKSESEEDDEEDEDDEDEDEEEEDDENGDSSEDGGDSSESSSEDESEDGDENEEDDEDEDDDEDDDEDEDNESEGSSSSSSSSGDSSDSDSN
# UniProt O43242, sequence (O43242 whole entry): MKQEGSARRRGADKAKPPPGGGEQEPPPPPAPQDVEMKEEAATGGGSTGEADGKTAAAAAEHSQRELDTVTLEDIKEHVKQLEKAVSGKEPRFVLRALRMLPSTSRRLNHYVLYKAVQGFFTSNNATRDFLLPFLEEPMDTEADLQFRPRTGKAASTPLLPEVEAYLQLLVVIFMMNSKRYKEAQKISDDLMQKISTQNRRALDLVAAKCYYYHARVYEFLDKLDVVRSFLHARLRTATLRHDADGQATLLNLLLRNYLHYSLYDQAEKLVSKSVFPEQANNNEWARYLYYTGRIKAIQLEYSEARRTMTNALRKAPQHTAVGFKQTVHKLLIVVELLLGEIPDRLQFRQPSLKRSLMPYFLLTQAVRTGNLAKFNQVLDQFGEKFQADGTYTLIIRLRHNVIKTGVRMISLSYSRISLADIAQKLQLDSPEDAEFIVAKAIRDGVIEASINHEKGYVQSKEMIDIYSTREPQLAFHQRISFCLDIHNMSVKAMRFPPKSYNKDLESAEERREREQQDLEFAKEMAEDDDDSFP
Target,NP40-soluble protein abundance (concentration: 1mM),NP40-soluble protein abundance (concentration: 2mM),NP40-soluble protein abundance (concentration: 4mM),NP40-soluble protein abundance (concentration: 6mM),NP40-soluble protein abundance (concentration: 8mM),NP40-soluble protein abundance (concentration: 10mM)
F6U236|Q9BY11 (UniProt Q9BY11),0.978 ± 0.036,1.03 ± 0.057,0.968 ± 0.018,1 ± 0.063,0.978 ± 0.069,0.989 ± 0.054
J3KPH8|Q8WUI4|Q8WUI4-3|Q8WUI4-4|Q8WUI4-5|Q8WUI4-6|Q8WUI4-7|Q8WUI4-8 (UniProt Q8WUI4),0.979 ± 0.04,1 ± 0.027,1 ± 0.026,0.98 ± 0.024,0.998 ± 0.067,0.9557 ± 0.0038
H3BRQ0|Q96CD2 (UniProt Q96CD2),0.997 ± 0.028,0.998 ± 0.014,0.9917 ± 0.0054,1.018 ± 0.008,1 ± 0.041,0.978 ± 0.011
F6TLX2|Q9HC38-2 (UniProt Q9HC38),1.01 ± 0.02,1.01 ± 0.014,0.981 ± 0.03,0.958 ± 0.035,0.938 ± 0.034,0.95 ± 0.047
E5RFJ1|Q96MF7 (UniProt Q96MF7),1.01 ± 0.028,1.03 ± 0.06,1.02 ± 0.035,0.957 ± 0.033,0.989 ± 0.022,0.9706 ± 0.0092
A0A0G2JNU3|A6H8Y1|A6H8Y1-6|A6H8Y1-7 (UniProt A6H8Y1),1.05 ± 0.041,1.087 ± 0.0063,1.12 ± 0.056,1.17 ± 0.067,1.12 ± 0.07,1.22 ± 0.046
J3KNF8|O43169 (UniProt O43169),1.15 ± 0.069,1.34 ± 0.33,1.1 ± 0.049,1.08 ± 0.047,1.03 ± 0.08,1.05 ± 0.054
K7ER90|O75821|K7EL60 (UniProt O75821),1.02 ± 0.075,1.1 ± 0.077,1.11 ± 0.095,1.24 ± 0.045,1.27 ± 0.074,1.42 ± 0.14
I3L448|Q5TC12 (UniProt Q5TC12),1.01 ± 0.033,1.02 ± 0.015,1.01 ± 0.039,0.992 ± 0.029,0.965 ± 0.027,0.977 ± 0.039
UniProt O00567,1.08 ± 0.026,1.08 ± 0.024,1.16 ± 0.026,1.25 ± 0.056,1.37 ± 0.087,1.53 ± 0.12
LSM1 (UniProt O15116),0.913 ± 0.018,0.961 ± 0.041,0.921 ± 0.0096,0.918 ± 0.023,0.907 ± 0.011,0.897 ± 0.024
F5H7T0|F6RJM5|Q96S38|Q96S38-2 (UniProt Q96S38),0.999 ± 0.0077,1.02 ± 0.028,1.01 ± 0.034,0.9695 ± 0.004,0.991 ± 0.023,0.965 ± 0.046
A0A0A6YYC8|I3L1I5 (UniProt I3L1I5),1.01 ± 0.027,1.02 ± 0.04,1.02 ± 0.012,1.01 ± 0.023,1 ± 0.02,1.009 ± 0.0072
F8VU39|J3KPG5|Q9UIF9|Q9UIF9-2|Q9UIF9-3 (UniProt Q9UIF9),1 ± 0.015,0.9926 ± 0.0061,1.023 ± 0.0073,1.02 ± 0.039,1.01 ± 0.014,1.03 ± 0.037
E9PB61|Q86V81 (UniProt Q86V81),0.969 ± 0.032,1.08 ± 0.042,1.09 ± 0.027,1.27 ± 0.081,1.41 ± 0.14,1.6 ± 0.28
HMGN4 (UniProt O00479),1.024 ± 0.01,1.01 ± 0.047,1.04 ± 0.056,1.1 ± 0.07,1.08 ± 0.075,1.22 ± 0.076
I3VM54|Q9Y2K7 (UniProt Q9Y2K7),1.02 ± 0.016,1.08 ± 0.045,1.17 ± 0.037,1.26 ± 0.12,1.31 ± 0.11,1.43 ± 0.17
E9PLT2|P17480|P17480-2 (UniProt P17480),1.08 ± 0.032,1.23 ± 0.06,1.32 ± 0.055,1.47 ± 0.026,1.56 ± 0.027,1.73 ± 0.044
J3KNN5|Q9UJV9 (UniProt Q9UJV9),1.11 ± 0.029,1.1 ± 0.043,1.13 ± 0.073,1.12 ± 0.035,1.15 ± 0.053,1.22 ± 0.065
B5MCS2|Q8WTS6 (UniProt Q8WTS6),0.93 ± 0.076,0.946 ± 0.039,0.946 ± 0.043,0.954 ± 0.032,0.957 ± 0.022,0.936 ± 0.042
UniProt O14523|O14523-2,0.973 ± 0.015,0.988 ± 0.013,0.985 ± 0.037,0.968 ± 0.027,0.97 ± 0.047,1.01 ± 0.06
A0A0A0MQS2|F5H0Q6 (UniProt Q8N2M8),1.06 ± 0.049,1.13 ± 0.083,1.04 ± 0.064,1.06 ± 0.1,1.04 ± 0.043,1.06 ± 0.015
H0YLE6|Q9NWH9 (UniProt Q9NWH9),1.05 ± 0.044,1.11 ± 0.083,1.08 ± 0.039,1.12 ± 0.092,1.11 ± 0.094,1.17 ± 0.094
F8VX04|Q9H2H9 (UniProt Q9H2H9),1.14 ± 0.1,1.36 ± 0.19,1.1 ± 0.051,1.06 ± 0.094,1.01 ± 0.087,1.13 ± 0.19
SART1 (UniProt O43290),1.07 ± 0.048,1.12 ± 0.054,1.11 ± 0.034,1.22 ± 0.089,1.26 ± 0.067,1.36 ± 0.081
PSMD3 (UniProt O43242),0.909 ± 0.031,0.865 ± 0.055,0.885 ± 0.091,0.906 ± 0.087,0.933 ± 0.11,0.915 ± 0.14
SGTA (UniProt O43765),1.03 ± 0.052,1.15 ± 0.079,0.99 ± 0.03,1.01 ± 0.037,0.943 ± 0.054,1.02 ± 0.085
H7C5I3|J3KR55|P35236|P35236-2|P35236-3 (UniProt P35236),0.978 ± 0.0098,1.01 ± 0.021,0.994 ± 0.037,0.978 ± 0.011,0.959 ± 0.018,0.982 ± 0.033
K7EK07|P84243 (UniProt P84243+K7EK07),0.97 ± 0.11,1.01 ± 0.094,1.01 ± 0.084,1.08 ± 0.13,1.09 ± 0.15,1.16 ± 0.1
F8VUY8|Q96QD8 (UniProt Q96QD8),1 ± 0.015,1.07 ± 0.091,1 ± 0.022,0.967 ± 0.022,0.988 ± 0.014,0.989 ± 0.02
